Laboratory results: PubChem BioAssay (Tox21)
Unmarked numbers belong to inactive results. Results filed as inconclusive are left out. Entries that show only a call come without a potency. Calls of active or inactive are those of the source. Unless noted, calls follow the shape of the full dose curve.

Assays:
[1] = Nuclear factor erythroid 2-related factor 2/antioxidant responsive element (Nrf2/ARE) small molecule agonists: qHTS cell viability counter screen in human keratinocytes (AID 1919968; active = well fitted curve in the direction sought with a large enough effect in the repeat runs; an effect the other way counts as inactive or inconclusive; also: nearly all actives have a fitted effect of over 55% in size)
Procedure, shortened: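 KeratinoSens HaCaT cells, 1,500/well, preincubated 5 h, then exposed to compounds in DMSO for 23 h at 37 C/5% CO2. Viability read as CellTiter-Fluor fluorescence after 1 h, in the same wells as the ARE-luciferase read.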

[2] = Nuclear factor erythroid 2-related factor 2/antioxidant responsive element (Nrf2/ARE) small molecule agonists: luciferase reporter gene qHTS assay in human keratinocytes (AID 1919969); also: nearly all actives have a fitted effect of over 35% in size
[3] = target: Gonadotropin-releasing hormone receptor (Homo sapiens) (UniProt P30968); assay: Human gonadotropin-releasing hormone receptor (GnRHR) small molecule agonists, calcium flux assay in GnRHR-HEK293 cells (AID 1920063); also: nearly all actives have a fitted effect of over 35% in size
Procedure, shortened: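 HEK293 cells stably expressing human GnRHR were dye-loaded for 1 h at 37 C. Compound was added in agonist mode and fluorescence (Ex/Em 480/540) recorded kinetically for 3 min. Fifteen concentrations, triplicates.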

[4] = target: KiSS-1 receptor (Homo sapiens) (UniProt Q969F8); assay: Human kisspeptin (KISS1R) small molecule agonists, calcium flux assay in KISS1R-HEK293 cells (AID 1920064; active = well fitted curve in the direction sought with a large enough effect in the repeat runs; an effect the other way counts as inactive or inconclusive)
Procedure, shortened: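 HEK293 cells stably expressing human KISS1R were loaded with calcium dye for 1 h at 37 C, then given compound; fluorescence (Ex/Em 480/540) was read kinetically for 3 min. Fifteen concentrations, triplicate.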

[5] = G protein-coupled receptor (GPCR) small molecule agonists, calcium flux assay: HEK293 wild type cell line counter screen (AID 1920065)
Procedure, shortened: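 Wild-type HEK293 cells plated 18 h, loaded with calcium dye 1 h at 37 C, then compounds added in agonist mode (ATP as positive control). Kinetic fluorescence Ex/Em 480/540 recorded 3 min at 1 sec intervals; 15 concentrations, triplicate.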

[6] = p53 small molecule agonists, cell-based qHTS assay with human liver microsomes (AID 1963577)
Procedure, shortened: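 Fluorescence of the beta-lactamase reporter in p53RE-bla cells, detected with LiveBLAzer substrate (2 h, room temperature, dark), served as the read-out after 16 h compound exposure at 37 C with human liver microsomes and NADPH, each 0.5 mg/mL final.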

[7] = p53 small molecule agonists, cell-based qHTS assay with rat liver microsomes (AID 1963578)
Procedure, shortened: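 Cells carrying a p53 response element–beta-lactamase reporter were plated and rested 5 h, then dosed with compound in DMSO plus rat liver microsomes and NADPH, each at 0.5 mg/mL final. After 16 h at 37 C, LiveBLAzer substrate was added for 2 h.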

[8] = p53 small molecule agonists, cell-based qHTS assay with human liver microsomes: qHTS cell viability counter screen (AID 1963579); also: nearly all actives have a fitted effect of over 45% in size
Procedure, shortened: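 Cytotoxicity counter screen: p53RE-bla, 4,000 cells/well; 5 h settle, 37 C/5% CO2; cpd + HLM 0.5 mg/mL + NADPH 0.5 mg/mL (final); 16 h, 37 C; CellTiter-Glo, 30 min RT, luminescence.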

[9] = p53 small molecule agonists, cell-based qHTS assay with rat liver microsomes: qHTS cell viability counter screen (AID 1963580); also: nearly all actives have a fitted effect of over 45% in size
Procedure, shortened: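 In HCT-116 cells carrying a p53 response element-bla reporter, compounds were metabolically activated in situ by rat liver microsomes with NADPH over 16 h. Cell ATP content then served as the cytotoxicity measure.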

[10] = p53 small molecule agonists, cell-based qHTS assay: qHTS cell viability counter screen (AID 1963581); also: nearly all actives have a fitted effect of over 45% in size
Procedure, shortened: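 p53RE-bla HCT-116 cells, compounds added 5 h after plating and incubated 16 h at 37 C. Cytotoxicity measured in the same wells as intracellular ATP by CellTiter-Glo luminescence after 30 min at room temperature.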

[11] = p53 small molecule agonists, cell-based qHTS assay (AID 1963582; active = well fitted activation curve with a large enough effect in the signal ratio in the repeat runs, not every such curve was filed as active; the % refers to the signal ratio)
Procedure, shortened: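 p53RE-bla reporter cells, compounds added in DMSO after 5 h plating, incubated 16 h at 37 C. Beta-lactamase read via 2 h room-temperature LiveBLAzer B/G FRET substrate, fluorescence intensity.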

[12] = target: 5-hydroxytryptamine receptor 2A (Homo sapiens) (UniProt P28223); assay: 5-hydroxytryptamine receptor 2A (HTR2A) small molecule antagonists, cell-based qHTS assay (AID 1963586); also: nearly all actives have a fitted effect of over 45% in size; also: potency is read from the fitted curve at half-maximal effect
Procedure, shortened: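 Antagonist-mode intracellular calcium assay: DOI (4 nM) added after 5 min compound pre-incubation at room temperature to dye-loaded HTR2A-CHO cells. Fluorescence followed for 3 min, sampled every second.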

[13] = target: 5-hydroxytryptamine receptor 2A (Homo sapiens) (UniProt P28223); assay: 5-hydroxytryptamine receptor 2A (HTR2A) small molecule agonists, cell-based qHTS assay (AID 1963587); also: nearly all actives have a fitted effect of over 30% in size
Procedure, shortened: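 HTR2A-CHO cells, plated 18 h at 37 C/5% CO2, dye-loaded 1 h at 37 C; compounds in DMSO added by pin tool (agonist mode). Intracellular calcium flux read as kinetic fluorescence on FDSS over 2 min at 1 s intervals.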

[14] = target: Muscarinic acetylcholine receptor M1 (Homo sapiens) (UniProt P11229); assay: Cholinergic receptor muscarinic 1 (CHRM1) small molecule antagonists, cell-based qHTS assay (AID 1963588); also: nearly all actives have a fitted effect of over 40% in size; also: potency is read from the fitted curve at half-maximal effect
Procedure, shortened: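 CHRM1-CHO calcium-flux assay, antagonist mode. Cells were seeded 18 h, dye-loaded 1 h at 37 C and given compound for 5 min at RT, then acetylcholine was added at 50nM. FDSS fluorescence was read 3 min; 15 concentrations, three runs.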

[15] = target: Muscarinic acetylcholine receptor M1 (Homo sapiens) (UniProt P11229); assay: Cholinergic receptor muscarinic 1 (CHRM1) small molecule agonists, cell-based qHTS assay (AID 1963589); also: nearly all actives have a fitted effect of over 35% in size
Procedure, shortened: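 CHO cells stably expressing human CHRM1 were loaded with calcium dye for 1 h at 37 C, then compound was added in agonist mode. Intracellular calcium fluorescence was followed kinetically at 1 s intervals. Fifteen concentrations were tested in three independent runs.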

[16] = target: Beta-2 adrenergic receptor (Homo sapiens) (UniProt P07550); assay: Adrenergic beta2 receptor (ADRB2) small molecule antagonists, cell-based qHTS assay (AID 1963592); also: series mostly up to about 92 µM; nearly all actives have a fitted effect of over 50% in size
Procedure, shortened: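 Cells (CHO, stable ADRB2 overexpression) incubated 18-20hr at 37C; compounds added from DMSO; agonist mix (1nM isoproterenol, 100uM IBMX, 25uM Ro-20-1724) added; 0.5hr RT; d2-cAMP and anti-cAMP-cryptate added; 1hr RT; 665/615 nm read.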

[17] = target: D(2) dopamine receptor (Homo sapiens) (UniProt P14416); assay: Dopamine D2 receptor (DRD2) small molecule antagonists, cell-based qHTS assay (AID 1963595; active = well fitted inhibition curve with a large enough effect in the signal ratio in the repeat runs, with a control signal flat; the % refers to the signal ratio)
Procedure, shortened: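 Stable D2 receptor HEK293 line, 24 h after seeding. Compound preincubated 10 min, then quinpirole (12 nM) with forskolin analogue NKH477 (200 nM), 30 min, room temperature. Detection by time-resolved FRET of cAMP.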

[18] = cAMP Responsive Elements (CRE) small molecule agonists, cell-based qHTS assay (AID 1963590)
Procedure, shortened: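 CRE-bla HEK 293T cells, 2,000/well in DMEM with 10% dialyzed FBS and 25 mM HEPES, pre-incubated 18 h at 37 C, then exposed to compound 3 h at 37 C. Beta-lactamase reporter read with LiveBLAzer B/G FRET substrate after 2 h at room temperature.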

[19] = target: D(2) dopamine receptor (Homo sapiens) (UniProt P14416); assay: Dopamine D2 receptor (DRD2) small molecule agonists, cell-based qHTS assay (AID 1963594); also: nearly all actives have a fitted effect of over 35% in size; also: potency is read from the fitted curve at half-maximal effect
Procedure, shortened: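 HEK293 cells stably expressing DRD2 were cultured 24 h at 37 C, then given Ro20-1724 (0.1 mM final) and compounds for 10 min at room temperature. NKH477 (200nM) was then added for 30 min. cAMP was read by HTRF.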

[20] = cAMP Responsive Elements (CRE) small molecule antagonists, cell-based qHTS assay (AID 1963591; active = well fitted inhibition curve with a large enough effect in the signal ratio in the repeat runs, not every such curve was filed as active; the % refers to the signal ratio)
Procedure, shortened: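 CRE-bla HEK293T cells plated 18 h, then given compound plus NKH477 at 0.25 uM final for 3 h at 37C. Beta-lactamase reporter read with LiveBLAzer B/G FRET substrate after 2 h at room temperature.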

Chain of D(2) dopamine receptor (Homo sapiens) (P14416 whole entry, looked up): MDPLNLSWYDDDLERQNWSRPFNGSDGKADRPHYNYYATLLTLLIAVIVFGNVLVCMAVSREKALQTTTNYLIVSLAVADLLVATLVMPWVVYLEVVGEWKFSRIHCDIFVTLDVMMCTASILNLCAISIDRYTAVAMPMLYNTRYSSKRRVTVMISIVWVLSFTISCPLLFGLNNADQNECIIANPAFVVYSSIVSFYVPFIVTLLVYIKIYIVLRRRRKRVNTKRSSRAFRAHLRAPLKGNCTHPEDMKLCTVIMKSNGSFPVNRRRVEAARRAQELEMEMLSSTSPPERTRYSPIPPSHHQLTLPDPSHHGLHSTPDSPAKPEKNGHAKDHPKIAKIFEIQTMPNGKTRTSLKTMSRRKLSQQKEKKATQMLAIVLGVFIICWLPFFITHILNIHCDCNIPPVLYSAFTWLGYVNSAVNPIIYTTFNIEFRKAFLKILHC
Chain of Beta-2 adrenergic receptor (Homo sapiens) (P07550 whole entry, looked up): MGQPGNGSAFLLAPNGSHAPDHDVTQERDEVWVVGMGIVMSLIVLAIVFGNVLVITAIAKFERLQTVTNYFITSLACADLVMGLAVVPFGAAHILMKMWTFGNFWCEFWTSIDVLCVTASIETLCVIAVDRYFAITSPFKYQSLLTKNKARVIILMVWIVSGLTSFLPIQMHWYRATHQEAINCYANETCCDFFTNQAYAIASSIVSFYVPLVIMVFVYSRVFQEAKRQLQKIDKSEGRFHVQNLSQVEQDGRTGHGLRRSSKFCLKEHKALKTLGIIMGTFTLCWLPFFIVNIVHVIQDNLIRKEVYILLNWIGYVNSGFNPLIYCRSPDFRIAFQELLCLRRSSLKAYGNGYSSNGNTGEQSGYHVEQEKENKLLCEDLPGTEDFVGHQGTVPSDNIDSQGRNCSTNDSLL
Chain of 5-hydroxytryptamine receptor 2A (Homo sapiens) (P28223 whole entry, looked up): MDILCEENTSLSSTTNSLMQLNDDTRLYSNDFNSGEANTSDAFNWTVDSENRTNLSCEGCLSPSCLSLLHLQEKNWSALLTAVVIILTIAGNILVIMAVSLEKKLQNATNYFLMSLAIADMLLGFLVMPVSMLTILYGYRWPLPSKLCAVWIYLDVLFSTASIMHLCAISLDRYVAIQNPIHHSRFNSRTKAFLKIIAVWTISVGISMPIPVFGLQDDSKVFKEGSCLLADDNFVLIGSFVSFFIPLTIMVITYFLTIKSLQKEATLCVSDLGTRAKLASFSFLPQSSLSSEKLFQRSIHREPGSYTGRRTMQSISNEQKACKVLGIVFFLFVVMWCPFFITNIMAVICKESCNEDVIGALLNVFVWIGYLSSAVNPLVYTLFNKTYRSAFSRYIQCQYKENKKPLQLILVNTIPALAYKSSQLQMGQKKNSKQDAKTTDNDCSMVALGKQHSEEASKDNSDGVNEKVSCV
Chain of Muscarinic acetylcholine receptor M1 (Homo sapiens) (P11229 whole entry, looked up): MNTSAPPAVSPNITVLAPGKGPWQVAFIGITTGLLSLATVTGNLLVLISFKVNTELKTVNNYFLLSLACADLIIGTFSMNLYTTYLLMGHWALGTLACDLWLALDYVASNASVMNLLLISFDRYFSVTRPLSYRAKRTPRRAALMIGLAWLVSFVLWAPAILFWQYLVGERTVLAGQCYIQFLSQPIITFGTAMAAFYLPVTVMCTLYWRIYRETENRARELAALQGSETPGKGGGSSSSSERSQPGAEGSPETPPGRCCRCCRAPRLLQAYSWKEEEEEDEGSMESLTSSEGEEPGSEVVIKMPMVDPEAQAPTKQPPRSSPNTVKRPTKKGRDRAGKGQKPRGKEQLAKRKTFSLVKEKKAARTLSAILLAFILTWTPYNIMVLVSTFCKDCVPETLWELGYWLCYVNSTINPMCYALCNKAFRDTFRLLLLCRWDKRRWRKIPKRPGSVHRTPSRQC
Chain of KiSS-1 receptor (Homo sapiens) (Q969F8 whole entry, looked up): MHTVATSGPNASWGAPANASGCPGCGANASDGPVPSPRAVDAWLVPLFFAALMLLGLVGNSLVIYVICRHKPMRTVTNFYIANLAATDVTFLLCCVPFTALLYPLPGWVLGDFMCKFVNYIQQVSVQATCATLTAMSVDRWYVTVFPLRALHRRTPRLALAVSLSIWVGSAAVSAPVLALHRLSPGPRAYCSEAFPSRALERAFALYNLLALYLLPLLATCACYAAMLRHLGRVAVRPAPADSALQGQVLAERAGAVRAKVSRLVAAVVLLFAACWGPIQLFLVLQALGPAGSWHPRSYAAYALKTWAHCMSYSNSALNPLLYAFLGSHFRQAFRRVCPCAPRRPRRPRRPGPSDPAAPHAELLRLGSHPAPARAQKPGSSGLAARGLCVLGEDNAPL
Chain of Gonadotropin-releasing hormone receptor (Homo sapiens) (P30968 whole entry, looked up): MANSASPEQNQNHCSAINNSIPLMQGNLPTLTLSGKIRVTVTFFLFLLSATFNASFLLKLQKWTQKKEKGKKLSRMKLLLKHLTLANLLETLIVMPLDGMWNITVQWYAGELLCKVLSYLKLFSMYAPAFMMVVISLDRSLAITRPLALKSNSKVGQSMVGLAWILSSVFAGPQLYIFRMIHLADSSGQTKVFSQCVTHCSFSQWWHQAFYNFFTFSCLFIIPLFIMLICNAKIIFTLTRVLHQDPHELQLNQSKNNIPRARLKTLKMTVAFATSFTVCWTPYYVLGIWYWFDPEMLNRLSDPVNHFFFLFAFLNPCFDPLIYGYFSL

Structure (SMILES) | Potency [1] | Potency [2] | Potency [3] | Potency [4] | Potency [5] | Potency [6] | Potency [7] | Potency [8] | Potency [9] | Potency [10] | Potency [11] | Potency [12] | Potency [13] | Potency [14] | Potency [15] | Potency [16] | Potency [17] | Potency [18] | Potency [19] | Potency [20]
COc1cc(Cl)c(OC)cc1Cl | inactive | inactive | inactive | inactive | inactive | inactive | inactive | inactive | inactive | inactive | inactive | inactive | inactive | inactive | inactive | inactive | inactive | – | – | –
BrCCCCBr | inactive | inactive | inactive | inactive | inactive | inactive | inactive | inactive | inactive | inactive | inactive | inactive | inactive | inactive | inactive | inactive | inactive | inactive | inactive | –
COc1cc(C[C@@H](C)N)c(OC)cc1Br | inactive | inactive | inactive | inactive | inactive | inactive | inactive | inactive | inactive | inactive | inactive | inactive | – | 17.2 µM (active) | inactive | – | inactive | inactive | 3.96 µM (active) | inactive
CC(Oc1cccc(Cl)c1)C(=O)O (stereo not drawn) | inactive | inactive | inactive | inactive | inactive | inactive | inactive | inactive | inactive | inactive | inactive | inactive | inactive | inactive | inactive | – | inactive | – | inactive | inactive
CSc1nc(N=[N+]=[N-])nc(NC(C)C)n1 | inactive | inactive | inactive | inactive | inactive | inactive | inactive | inactive | inactive | inactive | inactive | inactive | inactive | inactive | inactive | inactive | inactive | – | inactive | –
CN1CCc2cc(Cl)c(O)cc2[C@H]2c3ccccc3CC[C@@H]21 | inactive | inactive | inactive | inactive | inactive | inactive | inactive | inactive | inactive | inactive | inactive | 0.0326 µM (active) | inactive | inactive | – | – | – | – | inactive | inactive
O=C(O)C(Br)CBr (stereo not drawn) | inactive | inactive | inactive | inactive | inactive | inactive | inactive | inactive | inactive | inactive | inactive | inactive | inactive | inactive | inactive | inactive | inactive | – | inactive | –
O=C(O)CC(Cl)C(=O)O (stereo not drawn) | inactive | inactive | inactive | inactive | inactive | inactive | inactive | inactive | inactive | inactive | inactive | inactive | inactive | inactive | inactive | inactive | inactive | inactive | inactive | –
